Results from PubChem BioAssay (EPA / NIEHS).
Calls of active or inactive are those of the source. How the source made its calls: active means hit-call score of the fitted dose curve at least 0.9, where 1 is the maximum; inactive means score below 0.9.

How the values were obtained:
[1] = APR_HepG2_CellCycleArrest_24hr: Apredica 24-hour HepG2 Assay for Cell Cycle Arrest (AID 2282905); conditions: imaging, actives raise or lower the signal;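 further: cell cycle arrest scored as ratio of 2N to 4N nuclear DNA content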
Outline: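 HepG2 cells were exposed to compounds at 0.39–200 uM (ten concentrations, duplicate) in 0.5% v/v DMSO for 24 hr. After formaldehyde fixation and Triton permeabilization, Hoechst 33342-stained nuclei were imaged at 20x; DNA content was quantified, with bidirectional fitting against DMSO.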

[2] = APR_HepG2_NuclearSize_24hr: Apredica 24-hour HepG2 Assay for Nuclear Size (AID 2282907); conditions: high-content imaging, actives raise or lower the signal
Outline: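 HepG2 human liver cells were exposed for 24 hr to compounds at 0.39–200 uM (ten concentrations, duplicate) in 0.5% v/v DMSO. They were then formaldehyde-fixed, Triton-permeabilized and Hoechst 33342-stained, and nuclear diameter was imaged at 20x. Bidirectional fits were made against DMSO.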

[3] = APR_HepG2_CellLoss_24hr: Apredica 24-hour HepG2 Assay for Cell Loss (AID 2282908); conditions: high-content imaging;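 on AC50: fit in both directions so a hit may be cell loss or gain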
Outline: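 Compounds were tested at 0.39–200 uM in duplicate with 0.5% v/v DMSO final. Cells were then fixed in 3.7% formaldehyde, Hoechst 33342 nuclei were imaged at 20x by HCS, and cell number was fitted bidirectionally against DMSO.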

[4] = APR_HepG2_MicrotubuleCSK_24hr: Apredica 24-hour HepG2 Assay for Microtubule CSK Stabilty (AID 2282909); conditions: HepG2 microtubule cytoskeleton imaging, actives raise or lower the signal
Outline: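 HepG2 cells exposed 24 h to compounds at 0.39–200 uM (duplicate, 0.5% v/v DMSO final), then fixed, permeabilized and immunostained for alpha-tubulin with Hoechst 33342. Cytoskeleton imaged at 20x; bidirectional fit versus DMSO baseline.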

[5] = APR_HepG2_MitoticArrest_24hr: Apredica 24-hour HepG2 Assay for Mitotic Arrest (AID 2282910); conditions: high-content imaging, actives raise or lower the signal
Outline: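 HepG2 human liver cells were exposed to compounds at 0.39–200 uM (10 concentrations, duplicate) in 0.5% v/v DMSO for 24 hr, then fixed and immunostained for phospho-histone H3 with Hoechst 33342. Mitotic arrest came from HCS fluorescent imaging, fitted bidirectionally against DMSO.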

[6] = APR_HepG2_MitoMembPot_24hr: Apredica 24-hour HepG2 Assay for Mitochondrial Membrane Potential (AID 2282911); conditions: imaging, actives raise or lower the signal
Outline: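 Cells are dosed for 24 hr across 0.39 to 200 uM with solvent held at 0.5% DMSO. They are then stained with 250 nM MitoTracker Red CMXRos for 30 min, fixed in 3.7% formaldehyde and imaged.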

[7] = APR_HepG2_MitoMass_24hr: Apredica 24-hour HepG2 Assay for Mitochondrial Mass (AID 2282912); conditions: high-content imaging, actives raise or lower the signal
Outline: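 Human HepG2 liver cells were exposed for 24 hr to compounds at 0.39–200 uM (duplicates, 0.5% v/v DMSO final). They were stained live with 250 nM MitoTracker Red CMXRos for 30 min, fixed in 3.7% formaldehyde, and imaged by HCS fluorescence; signals were fitted bidirectionally against DMSO.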

[8] = APR_HepG2_p53Act_24hr: Apredica 24-hour HepG2 Assay for p53 Activation (AID 2282913); conditions: high-content imaging, actives raise or lower the signal;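 further: p53 protein immunofluorescence averaged per cell in HepG2 with Hoechst nuclei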
Outline: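 Human HepG2 liver cells; 24 hr cpd treatment, 0.39–200 uM, 0.5% DMSO final. Fixed in 3.7% formaldehyde, permeabilized with 0.5% Triton X-100, stained with anti-p53/Cy5 plus Hoechst 33342. Six images per well at 20x; gain or loss vs DMSO.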

[9] = APR_HepG2_CellCycleArrest_72hr: Apredica 72-hour HepG2 Assay for Cell Cycle Arrest (AID 2282914); conditions: high-content imaging, actives raise or lower the signal
Outline: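 Read-out is Hoechst-stained nuclear DNA content measured by automated fluorescence imaging (20x, six images per well), fitted in both directions relative to DMSO. Human HepG2 liver cells received 0.39–200 uM compound for 72 hr at 0.5% v/v DMSO.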

[10] = APR_HepG2_CellLoss_72hr: Apredica 72-hour HepG2 Assay for Cell Loss (AID 2282915); conditions: high-content imaging
Outline: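 HepG2 cells were exposed for 72 hr to compounds at 0.39–200 uM (ten concentrations, duplicate) in 0.5% v/v final DMSO. Nuclei were stained with Hoechst 33342 after 3.7% formaldehyde fixation, imaged at 20x, and counted; fits bidirectional versus DMSO.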

[11] = APR_HepG2_P-H2AX_72hr: Apredica 72-hour HepG2 Assay for H2AX Phosphorylation (AID 2282916); conditions: imaging, actives raise or lower the signal;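 further: phospho-histone H2A.x immunostain intensity per cell marking DNA damage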
Outline: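 HepG2 human liver cells were exposed for 72 hr to compounds at 0.39–200 uM (10 concentrations, duplicate per plate) in 0.5% v/v DMSO. Fixed, permeabilized cells were immunolabeled for phospho-histone H2A.x with Hoechst 33342 and imaged by HCS fluorescence; bidirectional fit versus DMSO.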

[12] = APR_HepG2_MitoMembPot_72hr: Apredica 72-hour HepG2 Assay for Mitochondrial Membrane Potential (AID 2282917); conditions: imaging, actives raise or lower the signal
Outline: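 HepG2 cells exposed 72 h to compounds at 0.39–200 uM (0.5% v/v DMSO, duplicates); MitoTracker Red CMXRos 250 nM loaded 30 min before 3.7% formaldehyde fixation, imaged by HCS fluorescence. Bidirectional fit versus DMSO.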

[13] = APR_HepG2_MitoticArrest_72hr: Apredica 72-hour HepG2 Assay for Mitotic Arrest (AID 2282918); conditions: high-content imaging, actives raise or lower the signal
Outline: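 Read-out is phospho-histone H3 immunofluorescence with Hoechst nuclear segmentation, imaged at 20x. Human HepG2 liver cells received ten concentrations (0.39–200 uM, final DMSO 0.5% v/v) for 72 hr before fixation. Gain or loss of signal was fitted relative to DMSO.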

[14] = APR_HepG2_MicrotubuleCSK_72hr: Apredica 72-hour HepG2 Assay for Microtubule CSK Stabilty (AID 2282919); conditions: HepG2 microtubule cytoskeleton, high-content imaging, actives raise or lower the signal
Outline: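 HepG2 human liver cells were dosed for 72 h at ten concentrations from 0.39 to 200 uM in duplicate (0.5% v/v DMSO final). Fixed, permeabilized cells were immunostained for alpha-tubulin (Cy5) with a Hoechst counterstain and imaged at 20x.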

[15] = APR_HepG2_StressKinase_72hr: Apredica 72-hour HepG2 Assay for Stress Kinase (AID 2282921); conditions: HepG2 stress kinase (phospho-c-Jun) imaging, actives raise or lower the signal
Outline: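 Cells were exposed for 72 h to ten concentrations (0.39–200 uM, duplicate) at 0.5% v/v DMSO final, then fixed with 3.7% formaldehyde, permeabilized and immunostained for phospho-c-Jun (Cy3 secondary) with Hoechst nuclear counterstain.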

[16] = APR_HepG2_StressKinase_24hr: Apredica 24-hour HepG2 Assay for Stress Kinase (AID 2282922); conditions: HepG2 stress kinase (phospho-c-Jun) imaging, actives raise or lower the signal
Outline: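 HepG2 cells exposed 24 hr to compound at 0.39–200 uM (10 concentrations, duplicate), 0.5% v/v DMSO final. Fixed in 3.7% formaldehyde, permeabilized with Triton X-100, immunolabeled for phospho-c-Jun with Hoechst 33342; HCS fluorescence imaging, bidirectional fit versus DMSO.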

[17] = APR_HepG2_p53Act_72hr: Apredica 72-hour HepG2 Assay for p53 Activation (AID 2282923); conditions: high-content imaging, actives raise or lower the signal;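 further: average cellular p53 protein immunofluorescence intensity in HepG2 cells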
Outline: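 Cells were dosed for 72 hr with compounds at 0.39–200 uM in duplicate (final DMSO 0.5% v/v), then fixed in 3.7% formaldehyde, permeabilized with Triton X-100 and immunostained for p53 (Cy5) with Hoechst 33342 nuclear counterstain.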

[18] = APR_HepG2_MitoMass_72hr: Apredica 72-hour HepG2 Assay for Mitochondrial Mass (AID 2282924); conditions: high-content imaging, actives raise or lower the signal;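 further: MitoTracker Red CMXRos stain intensity per cell imaged as mitochondrial mass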
Outline: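 HepG2 cells were exposed for 72 hr to compounds at 0.39–200 uM (ten concentrations, duplicate, 0.5% v/v DMSO final). Live cells were stained with 250 nM MitoTracker Red CMXRos for 30 min, then fixed in 3.7% formaldehyde and imaged by HCS fluorescence.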

[19] = APR_HepG2_NuclearSize_72hr: Apredica 72-hour HepG2 Assay for Nuclear Size (AID 2282925); conditions: high-content imaging, actives raise or lower the signal
Outline: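 HepG2 cells were exposed to compounds at ten concentrations from 0.39 to 200 uM (duplicate, 0.5% DMSO final) for 72 hr. After fixation in 3.7% formaldehyde, nuclei were stained with Hoechst 33342 (2 ug/mL) and imaged at 20x.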

[20] = APR_HepG2_P-H2AX_24hr: Apredica 24-hour HepG2 Assay for H2AX Phosphorylation (AID 2282920); conditions: high-content imaging, actives raise or lower the signal
Outline: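 HepG2, 24 hr, cpd 0.39–200 uM (10 conc, duplicate), DMSO 0.5% v/v final. Fix 3.7% formaldehyde, Triton X-100 permeabilize, anti-phospho-H2A.x 1:200 + Hoechst 2 ug/mL. Imaged, bidirectional fit vs DMSO.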

Measured: AC50

Nc1ccc(Cl)cc1N
active: [1] 0.162 µM | [8] 0.944 µM | [9] 1.46 µM | [10] 1.1 µM | [11] 5.9 µM | [13] 2.4 µM | [14] 3.83 µM | [17] 3.54 µM
not listed: [20]
inactive: all other assays above

COP(=S)(OC)SCN1C(=O)c2ccccc2C1=O
not listed: [20]
inactive: all other assays above

OCCCBr
not listed: [20]
inactive: all other assays above

Brc1ccc(Oc2ccccc2)cc1
active: [3] 114 µM | [10] 109 µM | [13] 100 µM
inactive: all other assays above

c1ccc(NNc2ccccc2)cc1
active: [8] 110 µM | [9] 104 µM | [10] 97.9 µM | [11] 100 µM | [13] 100 µM | [17] 98.9 µM | [18] 150 µM
inactive: all other assays above

Cc1ccc([N+](=O)[O-])cc1
not listed: [20]
inactive: all other assays above

Nc1ccc([N+](=O)[O-])cc1
inactive: all assays above
